Compound activity: PubChem, National Center for Advancing Translational Sciences (NCATS)
Sampled rows, rich in hits. Any-hit rate of the full collection: about 3.8%.
TGFb SMAD3 inh: inhibitors of TGF-b signaling | AID 588855 | 410,000 tested, 1.2% active | Potency, µM (series often up to 46.1 µM), most hits filed as inhibitors | HepG2 CAGA-GFP TGF-b/SMAD3 reporter, GFP fluorescence, 18 h; TGF-beta stimulated, 500 pg/mL final; further: nearly all actives have a fitted effect of over 65% in size
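HEPG2 CAGA-GFP reporter cells (1000/well, DMEM with 1% FBS) received compounds, then recombinant TGF-beta at 500 pg/mL final for 18 hours at 37 degrees C. Per-cell GFP summed per well was normalised to unstimulated and stimulated DMSO controls before curve fitting.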
HT1080NT lethal: kills 2HG-producing HT-1080-NT fibrosarcoma cells; HT-1080-NT fibrosarcoma viability, CellTiter-Glo ATP luminescence, 48 h; Potency, µM (series often up to 46.1 µM), most hits filed as cytotoxic; 360,000 tested, 1.6% active; AID 686970;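 further: NT is the 2HG producing partner of a matched IDH1 knockdown line; nearly all actives have a fitted effect of over 55% in size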
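HT-1080-NT; 750 cells/well; 5% FBS RPMI; 48 h compound, 37 degrees C; CellTiter-Glo luminescence; curve fitting and curve-class assignment.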
ATXN2 expr inh: ATXN2 expression inhibition; 360,000 tested, 0.72% active; HEK-293 ATXN2-luciferase reporter, luminescence, 24 h; Potency, µM (titrated, usually from 57 µM), actives largely listed as inhibitors; further: nearly all actives have a fitted effect of over 55% in size
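ATXN2-luciferase reporter cells (luciferase flanked by upstream and downstream ATXN2 gene portions) were treated 24 h at 37 °C with compounds at up to 57 uM. SteadyGlo luminescence gave expression; GF-AFC fluorescence gave viability.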
HepG2 viability: counter-screen for TGF-b inhibitors: cytotoxicity in HepG2 cells; HepG2 CAGA-GFP viability, ATP luminescence, 18 h; Potency, µM (series often up to 46.1 µM), actives largely listed as cytotoxic; 410,000 tested, 0.76% active
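HepG2 CAGA-GFP cells (1000/well, DMEM with 1% FBS) received compound, then TGF-beta at 500 pg/mL final, and were incubated 18 hours at 37 degrees C. Viability was read by CellTiter-Glo luminescence. Media-only wells were set as complete cell-killing and DMSO as no toxicity.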
S2 tox: viability counter-screen for ATXN expression inhibitors. S2 cells (HEK-293 line with an ATXN2-luciferase reporter) viability, CellTiter-Fluor protease fluorescence, 24 h. 400,000 tested, 0.49% active. Potency, µM (titrated, usually from 56.7 µM), usual class: cytotoxic; further: nearly all actives have a fitted effect of over 40% in size
HT1080 IDH1KD tx: toxicity to HT-1080 IDH1 knockdown cells (counter line) | AID 686971 | HT-1080 IDH1 knockdown viability, ATP luminescence, 48 h | 360,000 tested, 2% active | Potency, µM (titrated, usually from 46.1 µM), most hits filed as cytotoxic
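Cytotoxicity counter-line: IDH1KD HT-1080, 48 h, CellTiter-Glo. Curves classed by r2, magnitude and activity.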
Hits are given with their value; ! = a repeat was not active; [ ] = another dose, or the depositor's remark. The call rests on the fitted dose curve; in most records, active means well fitted curve in the direction sought with a large enough effect; inconclusive means small, poorly fitted or top-dose-only effect, or another doubt; inactive means no such curve, though single readings can be large; an effect the other way counts as inactive or inconclusive.

How did COc1cccc(CNC(=O)c2cccc(-n3c(C)nc4cccnc43)c2C)c1 do in these assays?
TGFb SMAD3 inh: inconclusive; HepG2 viability: inactive

Results for Cc1nc2c(-c3ccccc3)c(C)nn2c(C)c1CCC(=O)NCc1ccc(F)cc1 ?
TGFb SMAD3 inh: inconclusive; ATXN2 expr inh: inactive; HepG2 viability: inactive; S2 tox: inconclusive

What do the screens show for `Cc1ccccc1Nc1nnc(-c2ccc(C)c(S(=O)(=O)N3CCCCC3)c2)c2ccccc12`?
TGFb SMAD3 inh: inactive; ATXN2 expr inh: inactive; HepG2 viability: inactive; S2 tox: inconclusive

How did O=S(=O)(/C=C/C=C/S(=O)(=O)c1ccccc1)c1ccccc1 do in these assays?
TGFb SMAD3 inh: 3.5µM; HT1080NT lethal: inconclusive; ATXN2 expr inh: inconclusive; HepG2 viability: inactive; S2 tox: 7.5µM; HT1080 IDH1KD tx: 1.3µM

Results for Clc1ccc(OCCOCCNCc2ccccc2)cc1Cl ?
TGFb SMAD3 inh: 11µM; HT1080NT lethal: inactive; HepG2 viability: inactive; S2 tox: inactive; HT1080 IDH1KD tx: inactive

Results for CN1CCN(C(=S)NC(=O)c2ccc(C(C)(C)C)cc2)CC1 ?
TGFb SMAD3 inh: inactive; HT1080NT lethal: inactive; ATXN2 expr inh: inactive; HepG2 viability: inactive; S2 tox: inactive; HT1080 IDH1KD tx: inactive

Results for O=C(/C=C/c1ccccc1F)c1cccc([N+](=O)[O-])c1 ?
TGFb SMAD3 inh: inconclusive; HT1080NT lethal: inactive; HepG2 viability: 14µM; S2 tox: inconclusive; HT1080 IDH1KD tx: inactive

Results for COc1cccc(NS(=O)(=O)c2cc(-c3cnc(C4CC4)o3)ccc2C)c1 ?
TGFb SMAD3 inh: 2µM; ATXN2 expr inh: inconclusive; HepG2 viability: inactive; S2 tox: inconclusive

What do the screens show for `Nc1nn(-c2ccccc2)c(N)c1N=Nc1cccc(F)c1`?
TGFb SMAD3 inh: inconclusive; HT1080NT lethal: 16.4µM; ATXN2 expr inh: inactive; HepG2 viability: inactive; S2 tox: inconclusive; HT1080 IDH1KD tx: 5.8µM

Results for Cc1ncc(CO)c(/C=N/NC(=O)c2cc3c(s2)CCCC3)c1O ?
TGFb SMAD3 inh: inactive; HT1080NT lethal: inconclusive; HepG2 viability: inactive; S2 tox: inactive; HT1080 IDH1KD tx: 2.59µM

How did Cc1cc(Sc2ncnc(N)c2[N+](=O)[O-])ncn1 do in these assays?
TGFb SMAD3 inh: inconclusive; HT1080NT lethal: 13µM; ATXN2 expr inh: inconclusive; HepG2 viability: inactive; S2 tox: inconclusive; HT1080 IDH1KD tx: 7.3µM

What do the screens show for `COc1ccc(NC(=O)NC2COc3ccccc3C2)c(OC)c1` (stereo unspecified)?
TGFb SMAD3 inh: inactive; HepG2 viability: inactive

Results for CN(C)c1ccc(CNC(=O)c2ccccc2NC(=O)c2nsc3ccccc23)cc1 ?
TGFb SMAD3 inh: inactive; ATXN2 expr inh: inactive; HepG2 viability: inactive; S2 tox: inactive

Results for Cc1c(Cl)ccc2c(C(=O)NCCN3CCCCC3)cc(-c3ccccn3)nc12 ?
TGFb SMAD3 inh: inactive; HT1080NT lethal: inconclusive; ATXN2 expr inh: inactive; HepG2 viability: inactive; S2 tox: inconclusive; HT1080 IDH1KD tx: 23µM

Results for Cc1cc2[nH]c3c4ccccc4nc(C)c3c2cc1C ?
TGFb SMAD3 inh: 13µM; HT1080NT lethal: 15µM; ATXN2 expr inh: inconclusive; HepG2 viability: 18µM; HT1080 IDH1KD tx: inconclusive

How did CCC1(C2CCN(C(=O)c3csc(C(C)=O)c3)CC2)NC(=O)N(CCc2scnc2C)C1=O (stereo unspecified) do in these assays?
S2 tox: inactive

How did COc1cc(=O)n2c(c1C(=O)N(C)Cc1nonc1C)CCN(Cc1cc(C)c(C)cc1C)CC2 do in these assays?
S2 tox: inactive

Results for Cc1cc(Sc2nc(N)ncc2[N+](=O)[O-])ncn1 ?
TGFb SMAD3 inh: 10µM; HT1080NT lethal: 5.8µM; ATXN2 expr inh: inactive[11.3 µM]; HepG2 viability: inactive; S2 tox: inactive; HT1080 IDH1KD tx: 6.5µM

Results for C(=Nc1ccc(/C=C/c2ccnc3ccccc23)cc1)c1cccs1 ?
TGFb SMAD3 inh: inactive; HepG2 viability: inactive

Results for Cc1ccc(Cl)cc1N1CCN(S(=O)(=O)c2ccc3[nH]c4c(c3c2)CCCC4)CC1 ?
TGFb SMAD3 inh: 10µM; ATXN2 expr inh: inactive; HepG2 viability: inactive; S2 tox: inactive

What do the screens show for `c1ccc(COc2cccc(-c3cc4nc(NCCc5ccncc5)ccn4n3)c2)cc1`?
TGFb SMAD3 inh: inconclusive; HT1080NT lethal: 18µM; ATXN2 expr inh: inconclusive; HepG2 viability: inactive; S2 tox: inconclusive; HT1080 IDH1KD tx: 23µM

What do the screens show for `COc1ccc(C(=O)/C=C/C(=O)N(CC(=O)NC2CCCCC2)Cc2cccs2)c(O)c1`?
TGFb SMAD3 inh: inconclusive; HT1080NT lethal: inactive; ATXN2 expr inh: inconclusive; HepG2 viability: inactive; S2 tox: 27µM; HT1080 IDH1KD tx: inactive

What do the screens show for `Oc1ccc(NCc2ccccc2OCc2ccccc2)cc1`?
TGFb SMAD3 inh: 8.9µM; HT1080NT lethal: inactive; ATXN2 expr inh: inconclusive; HepG2 viability: 11µM!; HT1080 IDH1KD tx: inconclusive

Results for COc1cc(OC)c(OC)cc1/C=C/c1nccc2ccccc12 ?
TGFb SMAD3 inh: inactive; HepG2 viability: inactive

How did CCOC(=O)c1nnc(-c2ccc(C)cc2)nc1Oc1ccccc1Cl do in these assays?
TGFb SMAD3 inh: inconclusive; HT1080NT lethal: 23µM; ATXN2 expr inh: inactive; HepG2 viability: inactive; S2 tox: inactive; HT1080 IDH1KD tx: 23µM

How did COc1cc2c[n+](C)c3c4ccccc4ccc3c2cc1OC do in these assays?
TGFb SMAD3 inh: inactive; HT1080NT lethal: inconclusive; ATXN2 expr inh: inactive; HepG2 viability: inactive; S2 tox: inactive; HT1080 IDH1KD tx: 16µM

How did CC1CN(CCNC(=O)C2CCCc3c2[nH]c2ccccc32)Cc2ccccc2O1 (stereo unspecified) do in these assays?
S2 tox: inactive

How did Cc1cc(C)c(OCCNCc2ccccc2)c(C)c1 do in these assays?
TGFb SMAD3 inh: inactive; HT1080NT lethal: inactive; ATXN2 expr inh: inactive; HepG2 viability: inactive; S2 tox: inactive; HT1080 IDH1KD tx: inactive
